# Source: PubChem BioAssay
# aSyn UTR act = Activators working through SNCA 5'UTR binding (MLPCN). alpha-synuclein 5'UTR reporter, activators screen. activity score, % (tested at 7.5 µM), hits read low. hit rate 7.1% among 300,000. AID 1814; in the data active means activity score below about -60%
# Numbers without * were called inactive. The list is a sample of the results.
SMILES,aSyn UTR act
COC(=O)CN1C(=O)S/C(=C/c2ccc(N3CCCCC3)o2)C1=O,-89*
Cn1c(NC(=O)/C=C/c2c(F)cccc2Cl)cc(=O)n(C)c1=O,-172*
Cc1cc2cc(OCc3ccccc3)ccc2n1C,-183*
CCOc1cnc(-c2ccc(OC)cc2)o1,-106*
CCOc1ccc(CC(=O)Nc2ccc(NC(=O)c3ccco3)cc2)cc1OCC,66
N#C/C(=N/Nc1ccc([N+](=O)[O-])cc1)C(=N)N1CCCCC1,-86*
Cc1cc(C)c2ccc(N)nc2c1O,65
O=C(/C=C1\NCC2c3ccccc3CCN2C1=O)c1ccccc1 (stereo not drawn),-156*
COc1cc(C(=O)N/N=C/c2ccc3c(c2)c2ccccc2n3C)ccc1O,-117*
COc1cccc(C2=N/C(=C\N(C)C)C(=O)O2)c1,-133*
Cc1cccc(NC(=O)c2sc3nc(N)c(C#N)cc3c2N)c1,-156*
CC1CCC/C(=C\Nc2ccc(O)cc2)C1=O (stereo not drawn),-116*
COc1ccccc1NC(=O)Nc1nnc(C(C)C)s1,-81*
COc1ccc2cc(/C=N/NC(=O)c3ccc(CN(c4cccc(Cl)c4Cl)S(C)(=O)=O)cc3)c(Cl)nc2c1,67
COc1ccc(NS(=O)(=O)c2cc(-c3cnc(C4CC4)o3)ccc2C)cc1,82
OCc1ccccc1OCCOc1ccc(Cl)c2cccnc12,-95*
CCOC(=O)c1csc(NC(=O)c2cccs2)n1,-109*
CCOC(=O)N1CCN(c2ncnc3c2cnn3-c2ccc(Cl)cc2)CC1,-86*
Cc1ccc(C(=O)Nc2ncc3c(Cl)cccc3n2)cc1,65
O=C(Cc1ccccc1)Nc1ccc(N2CCCCC2)cc1,-67*
CC(=O)Nc1ccc(-c2nnc(SCC(=O)Nc3ccc4c(c3)oc3ccccc34)n2C)cc1,-92*
COCC(=O)Nc1ccc(C(C)C)cc1,-69*
CCc1cc(C(=O)Nc2ccccc2)cs1,-134*
CCOC(=O)c1cccc(NC(=O)c2ccco2)c1,-77*
CCOCc1nnc(NC(=O)c2cccc(OC)c2)s1,-96*
SMILES,aSyn UTR act
CC1=[N+](CC(=O)c2ccccc2)CCn2cccc21,-110*
COC(=O)Nc1nc2ccc(Br)cc2s1,-148*
CCCCOc1ccc(CSc2nc(C)[nH]c2[N+](=O)[O-])cc1[N+](=O)[O-],-65*
Cc1ccc(C)c(OCC(=O)O/N=C(\N)c2ccccn2)c1,-131*
CCc1ccc(-n2cc(-c3ccc([N+](=O)[O-])cc3)[nH]c2=S)cc1,-108*
O=C(O)/C=C/C(=O)Nc1ccc2c(c1)C(=O)c1ccccc1C2=O,-65*
Cc1nc(C)c(-c2csc(Nc3ncccc3C)n2)s1,-240*
Cc1cc(N)n(-c2cc(C)c3ccccc3n2)n1,-118*
COc1ccc(O)c(-c2cc(-c3cccs3)[nH]n2)c1,-125*
c1ccc(CCCc2nc(-c3ccccn3)no2)cc1,-70*
CCc1ccc(OC(=O)Nc2ccccc2)cc1,-159*
CC(C)(C)c1cnnn1-c1ccc(/C=N/Nc2ccc([N+](=O)[O-])cc2)cc1,-95*
COc1ncnc2sc(-c3ccccc3)cc12,-168*
Cn1/c(=N/NC(=O)c2ccccc2Br)sc2ccccc21,-75*
O=C(O)c1ccccc1C(=O)NNc1cccc(Cl)n1,-108*
CCCn1c(O)c(N=Nc2ccc3ccccc3n2)c2ccccc21,-177*
O=C1CC(/C=C/c2ccc([N+](=O)[O-])cc2)=Nc2ccccc2N1,-112*
Oc1cccc2ccc(Nc3ccccn3)nc12,98
Cc1cc(C(=O)CN2CC(C)OC(C)C2)c(C)n1-c1ccccc1 (stereo not drawn),-105*
COc1ccc2nc(/N=C\N(C)C)sc2c1,-92*
Cc1c(C(=O)N2CCN(C)CC2)oc2ccc(Br)cc12,-104*
Cc1cccc(N/N=C(\C(N)=O)C2=NC(C)(C)Cc3ccccc32)c1,59
CC(Oc1ccc(Cl)cc1Cl)c1nc(-c2ccc(NC(=O)c3ccco3)cc2)no1 (stereo not drawn),-147*
O=C(Nc1ccccc1)OCCOc1ccccc1Br,-125*
Cc1ccc2cc(C#N)c(NCc3ccco3)nc2c1,-67*
SMILES,aSyn UTR act
O=C(CCN1CCC(c2cccs2)=N1)c1cccs1,-94*
Oc1c(N=Nc2ccccn2)ccc2ccccc12,74
CCC(C)NC(=O)c1cc(Sc2nnc(C)s2)nc2ccccc12 (stereo not drawn),-67*
c1ccc(-n2nc3c(ccc4cnnc43)[nH]2)cc1,-129*
O=c1c2cc(-c3ccccc3)sc2ncn1/N=C/c1ccco1,-140*
CN(c1ccccc1)c1nc2ccsc2c(=O)s1,-124*
O=C(Nc1ccc(F)cc1)Nc1ccc(N2CCOCC2)c2nonc12,-145*
Cc1cc(C)nc(/N=C(\N)N2CCc3ccccc32)n1,-62*
Cc1cc(NC(=O)C(=O)c2cn(C)c3ccccc23)no1,-72*
Cc1ccc(C(=O)NCCc2c[nH]c3ccccc23)s1,-178*
CCOC(=O)C1CCN(C(=O)CCc2c(C)nc3cc(-c4ccccc4)nn3c2C)CC1,66
O=C(Nc1ccccc1Br)c1ccc(N2CCCC2=O)cc1,-124*
Cc1ccc(C)c(S(=O)(=O)N2CCN(Cc3ccc(O)c4ncccc34)CC2)c1,74
CC(=O)C1=C(C)NC(SCC(=O)c2ccccc2)=C(C#N)C1c1ccco1 (stereo not drawn),-162*
CCn1c(=O)c2cc(C(=O)NC(C)C)sc2c2ccccc21,-79*
Cc1cccc2c(C(=O)N3CCN(c4ccccc4)CC3)cc(-c3ccncc3)nc12,94
Cc1cc(N2CCCC2)c(F)cc1/C=C\[N+](=O)[O-],-79*
Cc1cc(OCC(=O)N2CCCC2)ccc1Cl,-91*
Cc1ccc(Cn2ccnc2C(=O)Nc2ccccc2)cc1,-156*
CSc1ccccc1NC(=O)c1noc2c1CCC2,-103*
CN(C)c1ccc(C2=NOC(CN3C(=O)c4ccccc4S3(=O)=O)C2)cc1 (stereo not drawn),-134*
Cc1ccc(COn2c(-c3ccc(Cl)cc3)nc3ccc([N+](=O)[O-])cc32)cc1,-198*
O=C(Nc1ccccn1)c1ccc2ccccc2c1O,-144*
CCc1nnc(NC(=O)c2ccc(N(C)S(=O)(=O)c3ccccc3)cc2)s1,-129*
CCn1c(C(=O)NC2CCC(C)CC2)cc2sccc21 (stereo not drawn),-87*
SMILES,aSyn UTR act
O=C(O)c1ccc(N=Nc2c(O)[nH]c3ccc(Br)cc23)cc1,-188*
CNC(=O)c1ccc(-c2nc(-c3ccccc3)cs2)cc1,-116*
C=CCn1cc(/C=N/Nc2nc3ccccc3[nH]2)c2ccccc21,-195*
CC(=O)Nc1ccc(-c2nnc(SCC(=O)c3ccc4c(c3)Cc3ccccc3-4)n2C)cc1,-62*
Cc1ccc(CNc2ccc(Cl)cc2[N+](=O)[O-])cc1,-76*
CCN(CC)c1ccc(-n2cc3c(=O)n(C)c(=O)n(C)c3c2)cc1,-118*
Cn1cc(Cl)c(/C(N)=N/OC(=O)c2ccccc2C(F)(F)F)n1,-98*
CC(C)CCn1c(SCCc2ccccc2)nc2c1c(=O)[nH]c(=O)n2C,53
O=C(/C=C/c1cccc2ccccc12)N1CCOCC1,-63*
Cc1ccc(NC(=S)Nc2cccc3ccccc23)cc1,-65*
Cc1cccc(NC(=O)c2ccc3c(c2)OCCO3)c1C,-113*
COc1cccc(-c2nc(-c3ccc4c(c3)NC(=O)CO4)cs2)c1,-197*
CCOc1ccc2cc(C(=O)NCc3ccccc3)c(=N)oc2c1,-102*
CC/C(=N\Nc1ccccc1[N+](=O)[O-])c1ccc(O)cc1,-90*
CCOC(=O)c1[nH]c2ccc(OC)cc2c1C,-122*
